Experiment in all cases: log2 ratio of Biotin-Ahx-Ub-VS probe labelling (fragment/DMSO); higher = less target engagement (more negative = stronger competition), active = hit call of the paper (q ≤ 0.05, log2 ratio ≤ -1)
Common to all, as to conditions: compound concentration: 200 uM; treatment time: 3 h

For one assay, the target named is T1, OTUD6B (UniProt Q8N6M0).
T1 sequence (whole entry): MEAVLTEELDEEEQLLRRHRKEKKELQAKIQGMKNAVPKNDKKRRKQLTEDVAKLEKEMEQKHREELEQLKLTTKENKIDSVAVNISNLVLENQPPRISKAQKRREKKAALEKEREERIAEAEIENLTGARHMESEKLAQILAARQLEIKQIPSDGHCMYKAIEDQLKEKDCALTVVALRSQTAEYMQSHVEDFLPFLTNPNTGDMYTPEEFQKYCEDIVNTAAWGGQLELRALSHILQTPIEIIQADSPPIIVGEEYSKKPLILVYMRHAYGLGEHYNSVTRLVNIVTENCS
In outline: (§1)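 The table lists average log2 ratios of fragment over vehicle, from an unpaired t-test on global-median-normalised Spectronaut label-free quantities. Proteins with ≥2 unique peptides were used. Samples were HEK293T lysate (495 µg) treated in triplicate with fragment at 200 µM or vehicle for 3 h, then with Biotin-Ahx-Ub-VS (0.5 µM final) for 1 h, with labelled DUBs NeutrAvidin-enriched and run by diaPASEF LC-MS/MS.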

A further assay has as its target T2, OTUD7B (UniProt Q6GQQ9).
T2 sequence (whole entry): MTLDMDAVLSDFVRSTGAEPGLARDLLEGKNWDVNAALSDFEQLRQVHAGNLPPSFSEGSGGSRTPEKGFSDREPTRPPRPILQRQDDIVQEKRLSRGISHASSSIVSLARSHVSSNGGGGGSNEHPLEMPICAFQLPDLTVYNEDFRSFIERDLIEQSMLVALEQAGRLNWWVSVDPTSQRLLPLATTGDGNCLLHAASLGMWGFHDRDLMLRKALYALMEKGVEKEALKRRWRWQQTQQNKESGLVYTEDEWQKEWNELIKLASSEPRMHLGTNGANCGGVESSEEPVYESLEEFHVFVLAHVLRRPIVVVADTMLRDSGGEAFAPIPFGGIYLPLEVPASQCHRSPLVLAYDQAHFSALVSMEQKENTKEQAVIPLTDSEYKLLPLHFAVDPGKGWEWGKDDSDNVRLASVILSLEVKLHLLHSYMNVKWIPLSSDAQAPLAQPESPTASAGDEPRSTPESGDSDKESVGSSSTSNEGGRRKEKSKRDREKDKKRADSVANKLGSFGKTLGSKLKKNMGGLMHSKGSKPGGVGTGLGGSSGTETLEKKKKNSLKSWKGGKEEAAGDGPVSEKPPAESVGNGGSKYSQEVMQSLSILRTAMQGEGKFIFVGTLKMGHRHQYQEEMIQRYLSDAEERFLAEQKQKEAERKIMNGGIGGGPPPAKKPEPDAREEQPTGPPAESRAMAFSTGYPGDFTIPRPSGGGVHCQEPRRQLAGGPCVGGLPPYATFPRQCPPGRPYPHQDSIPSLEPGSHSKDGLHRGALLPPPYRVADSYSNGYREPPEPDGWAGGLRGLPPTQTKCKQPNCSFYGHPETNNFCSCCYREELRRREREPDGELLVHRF
In outline: as §1

The next assay concerns the target PRPF8 (UniProt Q6P2Q9). Put shortly:
as §1

For another assay, the target named is T3, PSMD7 (UniProt P51665).
T3 sequence (whole entry): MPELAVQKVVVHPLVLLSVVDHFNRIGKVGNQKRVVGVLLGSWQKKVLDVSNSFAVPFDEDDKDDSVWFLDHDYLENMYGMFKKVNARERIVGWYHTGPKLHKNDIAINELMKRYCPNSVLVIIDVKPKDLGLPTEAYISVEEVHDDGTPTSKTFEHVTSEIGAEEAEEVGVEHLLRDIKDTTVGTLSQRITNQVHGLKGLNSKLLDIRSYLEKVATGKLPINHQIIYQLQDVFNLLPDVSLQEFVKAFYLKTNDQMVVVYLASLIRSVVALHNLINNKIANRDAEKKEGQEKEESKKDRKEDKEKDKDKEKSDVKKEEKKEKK
In outline: as §1

The next assay concerns the target UCHL1 (UniProt P09936). In outline: as §1
In another assay the target is T4, UCHL3 (UniProt P15374).
T4 sequence (whole entry): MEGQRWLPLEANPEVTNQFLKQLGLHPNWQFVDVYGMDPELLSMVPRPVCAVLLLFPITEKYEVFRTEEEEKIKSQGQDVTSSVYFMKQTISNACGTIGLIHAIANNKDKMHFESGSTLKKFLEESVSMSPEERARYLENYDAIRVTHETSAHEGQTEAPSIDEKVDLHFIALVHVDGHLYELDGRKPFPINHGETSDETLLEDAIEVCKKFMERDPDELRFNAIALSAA
Put shortly: as §1

A further assay has as its target T5, UCHL5 (UniProt Q9Y5K5).
T5 sequence (whole entry): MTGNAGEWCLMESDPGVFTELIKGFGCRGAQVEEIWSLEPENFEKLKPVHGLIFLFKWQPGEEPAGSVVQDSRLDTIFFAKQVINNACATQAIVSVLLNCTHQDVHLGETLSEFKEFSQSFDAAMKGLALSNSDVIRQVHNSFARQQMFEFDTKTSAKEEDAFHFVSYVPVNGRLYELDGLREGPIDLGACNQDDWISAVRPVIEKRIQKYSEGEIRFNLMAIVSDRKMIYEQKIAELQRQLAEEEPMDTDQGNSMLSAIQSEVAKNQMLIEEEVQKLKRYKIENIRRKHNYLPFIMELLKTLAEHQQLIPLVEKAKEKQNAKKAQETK
Put shortly: as §1

Another assay addresses USP10 (UniProt Q14694). Put shortly: as §1
The target of a further assay is T6, USP15 (UniProt Q9Y4E8).
T6 sequence (whole entry): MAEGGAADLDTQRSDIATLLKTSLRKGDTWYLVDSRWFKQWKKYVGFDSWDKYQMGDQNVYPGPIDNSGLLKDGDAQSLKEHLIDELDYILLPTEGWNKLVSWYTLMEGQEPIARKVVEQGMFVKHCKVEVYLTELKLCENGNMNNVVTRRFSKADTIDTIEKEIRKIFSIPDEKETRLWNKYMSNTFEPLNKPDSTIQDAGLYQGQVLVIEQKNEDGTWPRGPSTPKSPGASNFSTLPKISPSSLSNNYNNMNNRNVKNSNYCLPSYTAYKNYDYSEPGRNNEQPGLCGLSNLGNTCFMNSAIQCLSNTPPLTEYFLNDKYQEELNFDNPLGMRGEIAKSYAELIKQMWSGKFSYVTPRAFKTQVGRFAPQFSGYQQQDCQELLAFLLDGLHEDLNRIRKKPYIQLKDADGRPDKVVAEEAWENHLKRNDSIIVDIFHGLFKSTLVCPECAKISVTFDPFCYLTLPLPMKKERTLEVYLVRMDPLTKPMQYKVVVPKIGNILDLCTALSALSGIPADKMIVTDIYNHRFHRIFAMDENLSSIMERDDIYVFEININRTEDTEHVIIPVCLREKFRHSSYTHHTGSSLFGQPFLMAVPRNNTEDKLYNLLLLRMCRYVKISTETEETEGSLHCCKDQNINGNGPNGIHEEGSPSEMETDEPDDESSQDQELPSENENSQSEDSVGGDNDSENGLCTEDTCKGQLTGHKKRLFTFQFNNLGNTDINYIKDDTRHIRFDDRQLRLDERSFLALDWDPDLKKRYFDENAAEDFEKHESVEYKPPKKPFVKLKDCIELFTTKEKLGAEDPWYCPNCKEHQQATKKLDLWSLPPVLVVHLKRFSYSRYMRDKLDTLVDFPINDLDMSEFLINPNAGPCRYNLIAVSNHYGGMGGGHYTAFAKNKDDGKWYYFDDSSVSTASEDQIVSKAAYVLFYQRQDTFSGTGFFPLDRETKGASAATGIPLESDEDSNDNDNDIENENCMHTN
Put shortly:
as §1

For a further assay, the target named is USP16 (UniProt Q9Y5T5). Put shortly: as §1

A number with no mark means an inactive call.

Results on one compound are retold here after the supplement of paper PMC11732987, “Enantioselective OTUD7B fragment discovery through chemoproteomics screening and high-throughput optimisation” (Communications Chemistry, 2025).

Chain of USP10 (Q14694 whole entry): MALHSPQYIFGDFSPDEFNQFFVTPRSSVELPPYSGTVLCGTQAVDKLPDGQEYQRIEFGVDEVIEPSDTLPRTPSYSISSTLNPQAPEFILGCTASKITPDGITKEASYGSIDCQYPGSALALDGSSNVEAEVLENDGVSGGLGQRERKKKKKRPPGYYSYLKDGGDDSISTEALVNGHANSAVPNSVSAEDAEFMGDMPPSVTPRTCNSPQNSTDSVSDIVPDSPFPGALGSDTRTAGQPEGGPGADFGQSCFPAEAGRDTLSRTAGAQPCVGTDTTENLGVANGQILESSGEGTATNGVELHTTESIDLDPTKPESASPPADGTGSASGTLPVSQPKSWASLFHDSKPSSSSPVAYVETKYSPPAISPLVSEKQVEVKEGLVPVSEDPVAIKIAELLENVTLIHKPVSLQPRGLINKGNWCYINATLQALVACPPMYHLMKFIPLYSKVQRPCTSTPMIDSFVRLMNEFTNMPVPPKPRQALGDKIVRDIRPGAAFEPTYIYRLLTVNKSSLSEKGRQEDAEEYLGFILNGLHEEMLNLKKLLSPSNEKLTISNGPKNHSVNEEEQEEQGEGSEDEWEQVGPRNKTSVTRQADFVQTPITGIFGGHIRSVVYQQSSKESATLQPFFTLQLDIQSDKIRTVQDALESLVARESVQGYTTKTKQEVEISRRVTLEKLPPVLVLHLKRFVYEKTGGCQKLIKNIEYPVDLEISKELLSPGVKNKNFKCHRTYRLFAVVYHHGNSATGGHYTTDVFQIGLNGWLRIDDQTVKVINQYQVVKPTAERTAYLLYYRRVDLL
Chain of USP16 (Q9Y5T5 whole entry, looked up): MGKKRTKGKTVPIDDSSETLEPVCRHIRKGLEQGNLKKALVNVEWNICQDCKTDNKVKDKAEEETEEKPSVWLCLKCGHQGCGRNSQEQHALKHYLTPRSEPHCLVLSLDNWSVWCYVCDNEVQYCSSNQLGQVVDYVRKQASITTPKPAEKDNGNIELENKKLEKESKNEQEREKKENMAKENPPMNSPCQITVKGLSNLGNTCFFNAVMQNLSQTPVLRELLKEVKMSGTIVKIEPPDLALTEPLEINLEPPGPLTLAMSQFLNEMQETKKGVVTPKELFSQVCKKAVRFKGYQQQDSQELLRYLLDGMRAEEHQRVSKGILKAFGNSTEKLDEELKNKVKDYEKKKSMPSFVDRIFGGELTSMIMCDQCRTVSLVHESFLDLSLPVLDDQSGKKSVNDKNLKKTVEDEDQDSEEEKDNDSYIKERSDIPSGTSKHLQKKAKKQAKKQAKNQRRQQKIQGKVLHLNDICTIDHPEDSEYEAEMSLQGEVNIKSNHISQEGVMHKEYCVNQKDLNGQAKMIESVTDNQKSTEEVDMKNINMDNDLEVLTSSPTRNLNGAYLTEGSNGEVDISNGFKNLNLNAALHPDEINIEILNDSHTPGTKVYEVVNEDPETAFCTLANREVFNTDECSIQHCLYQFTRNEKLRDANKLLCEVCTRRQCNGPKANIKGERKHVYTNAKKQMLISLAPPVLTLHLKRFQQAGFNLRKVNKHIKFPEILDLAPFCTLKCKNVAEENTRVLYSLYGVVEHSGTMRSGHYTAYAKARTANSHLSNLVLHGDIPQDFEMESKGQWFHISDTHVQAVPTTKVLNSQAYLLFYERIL
Chain of UCHL1 (P09936 whole entry, looked up): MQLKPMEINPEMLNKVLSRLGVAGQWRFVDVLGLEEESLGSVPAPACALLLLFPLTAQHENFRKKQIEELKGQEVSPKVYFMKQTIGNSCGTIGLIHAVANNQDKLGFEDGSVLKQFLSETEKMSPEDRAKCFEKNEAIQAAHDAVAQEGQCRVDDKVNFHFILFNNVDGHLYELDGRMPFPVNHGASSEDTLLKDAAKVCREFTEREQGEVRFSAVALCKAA

Consider `Cc1cccc(C)c1NC(=O)CCl`, for which the “log2 ratio of Biotin-Ahx-Ub-VS probe labelling” value with OTUD6B was -0.307; in the assay with OTUD7B, -0.52; with PRPF8 it was -0.0544; with PSMD7 it was -0.245; in the assay with UCHL1 it was -1.48 (active); in the assay with UCHL3 it was 0.0922. Besides, the “log2 ratio of Biotin-Ahx-Ub-VS probe labelling” value with UCHL5 is -0.309; with USP10, -0.108; with USP15, -0.203; in the assay with USP16, -0.0305.
